In PubChem BioAssay (NCATS):
Inconclusive results are not listed. Activity calls are given as the source filed them. Calls come from the whole dose curve; as a rule, active = well fitted inhibition curve with a large enough effect; inconclusive = small, poorly fitted or top-dose-only effect; inactive = flat fitted curve, though single readings scatter.

Assay: P-glycoprotein substrates identified in KB-8-5-11 adenocarcinoma cell line, qHTS therapeutic library screen (AID 1346987); note: nearly all actives have a fitted effect of over 65% in size
Conditions: KB-8-5-11 (P-gp overexpressing) viability, CellTiter-Glo, 72 h; series mostly up to 44.5 µM; activity change, negative = cytotoxicity: at the top concentration
Procedure, shortened: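 KB-8-5-11: colchicine-selected sub-line of KB-3-1 over-expressing P-gp; assay medium lacked colchicine. 72 h drug exposure at 37 degree C, CellTiter-Glo.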
% is set by controls: 0 for no effect and ±100 for the full control effect; potency is the fitted concentration of half-maximal effect.

Structure (SMILES)	activity change, negative = cytotoxicity	outcome	Potency
O=C(NCc1ccc(F)cc1)C(=O)c1c[nH]c2ccccc12	-23.3% (inactive)		
CC1(C)CCC[C@]2(C)[C@H]3CC(=O)O[C@]3(C)CC[C@@H]12	1.34% (inactive)		
C[C@@H]1O[C@@H](O[C@@H]2[C@@H](O)[C@@H](O[C@]3(CO)O[C@H](CO)[C@@H](O)[C@@H]3OC(=O)/C=C/c3ccc(O)cc3)O[C@H](CO)[C@H]2OC(=O)/C=C/c2ccc(O)cc2)[C@H](O)[C@H](O)[C@H]1O[C@@H]1O[C@@H](C)[C@H](O[C@@H]2OC[C@](O)(CO)[C@H]2O)[C@@H](O)[C@H]1O	9.01% [at 9.29 µM] (inactive)		
COc1ccc(CCO[C@@H]2O[C@H](CO[C@@H]3OC[C@H](O)[C@H](O)[C@H]3O)[C@@H](O)[C@H](O)[C@H]2O)cc1	3.6% [at 17.3 µM] (inactive)		
CC(C)NCC(C(=O)N1CCN(c2ncnc3c2C(C)CC3O)CC1)c1ccc(Cl)cc1 (centres undefined)	2.82% (inactive)		
CON(C)C(=O)[C@H](O)[C@H](Cc1ccccc1)NC(=O)c1cc2cc(Cl)ccc2[nH]1	-6.38% (inactive)		
CCC(COC)n1nnc2c(Nc3ccc(OC)cc3C)nc(C)cc21 (centres undefined)	-17.4% (inactive)		
O=C(C(c1ccccc1)c1ccccc1)N1CCN(CC(O)COc2cccc3ncccc23)CC1 (centres undefined)	-26.3% (inactive)		
CC(C)/C=C1\NC(=O)C(C(C)C)n2c1nc1c(c2=O)C=CC=CO1 (centres undefined)	-12.4% (inactive)		
C=C1C(O)C(O)C2(CC3C(C)=CCC4C(C)(CO)CCCC34C)OC2C1O (centres undefined)	-3.22% (inactive)		
CC1(C)CC[C@]2(C(=O)OC3OC(CO)C(O)C(O)C3O)CC[C@]3(C)C(=CCC4[C@@]5(C)CC[C@H](OC6OC(C(=O)O)C(O)C(OC7OC(CO)C(O)C(O)C7O)C6O)C(C)(C)C5CC[C@]43C)C2C1 (some centres undefined)		inactive [at 9.29 µM]	
O=C(/C=C/c1ccc(O)cc1)N[C@@H](Cc1ccc(O)cc1)C(=O)O		inactive	
C=C1CCC[C@]2(C)CC[C@@H](C(=C)C(=O)O)[C@H](O)[C@@H]12		inactive	
CN(C)CCCCC(=O)Nc1ccc(NC(=S)NC(=O)c2ccc(C(C)(C)C)cc2)cc1			13 µM (active)
CC(C)(C)c1cc(Br)cc([C@H](CC(=O)O)NC(=O)CNC(=O)c2cc(O)cc(NC3=NCC(O)CN3)c2)c1 (some centres undefined)	3.03% (inactive)		
CC(=O)O[C@@H]1[C@@H](O)[C@H](C)O[C@@H](O[C@H]2[C@@H]3C=CO[C@@H](O[C@@H]4O[C@H](CO)[C@@H](O)[C@H](O)[C@H]4O)[C@@H]3[C@@]3(CO)O[C@@H]23)[C@@H]1OC(=O)/C=C/c1ccccc1	6.26% [at 17.3 µM] (inactive)		
COc1cc2nc(N3CCCC3)nc(NCCCCCN3CCCC3)c2cc1OC	-14.8% (inactive)		
C/C(=C\CC[C@@H](C)[C@H]1CC(O)[C@@]2(C)C3CC[C@H]4C(C)(C)[C@@H](OC5OCC(O)C(O)C5OC5OC(CO)C(O)C(O)C5O)CC[C@@]45C[C@@]35CC(O)[C@]12C)C(=O)O (some centres undefined)		inactive [at 17.3 µM]	
C=C1CCC2C(C)(C)C(O)CCC2(C)C1CCC(C)CCO (centres undefined)	-19.3% (inactive)		
CN[C@H](C(=O)N[C@H](C(=O)N(C)[C@H](/C=C(\C)C(=O)O)C(C)C)C(C)(C)C)C(C)(C)c1ccccc1			0.0184 µM (active)

Structure (SMILES)	activity change, negative = cytotoxicity	outcome	Potency
O=S(=O)(c1ccc(S(=O)(=O)n2cnc3ccccc32)cc1)N1CCCCCC1	-18.6% [at 17.3 µM] (inactive)		
COc1cccc2cc3c(c(O[C@@H]4O[C@H](CO[C@@H]5O[C@H](CO)[C@@H](O)[C@H](O)[C@H]5O)[C@@H](O)[C@H](O)[C@H]4O)c12)C(C)OC3=O (some centres undefined)	-0.811% [at 17.3 µM] (inactive)		
COc1ccc2nc(S(=O)(=O)Cc3ncc(C)c(OC)c3C)[nH]c2c1	-17.6% (inactive)		
CC[C@]12C=CCN3CC[C@@]4(c5cc([C@@]6(C(=O)OC)C[C@H]7C[C@@H](C(C)(F)F)CN(Cc8c6[nH]c6ccccc86)C7)c(OC)cc5N(C)[C@H]4[C@@](O)(C(=O)OC)[C@@H]1OC(C)=O)[C@@H]32			5.44 µM (active)
COc1cc(O)c([C@@H](CC(=O)N2CC(C)CC(C)C2)c2ccc3c(c2)OCO3)c(OC)c1 (some centres undefined)	-16.6% (inactive)		
CC(=O)OC1C(c2ccccc2)CCC(c2ccccc2)C1OC(C)=O (centres undefined)	-3.87% (inactive)		
CC1CCC2(C=O)C(CO)=CCCC2C1(C)CC(=O)O (centres undefined)	7.97% (inactive)		
CC(=O)CCC1=C(C)C(O[C@@H]2O[C@H](CO)[C@@H](O)[C@H](O)[C@H]2O)C(O)CC1(C)C (some centres undefined)		inactive	
COc1ccc(CC2NCCc3c2[nH]c2ccc(C)cc32)cc1OC (centres undefined)	-20.8% (inactive)		
CC(=O)O[C@@H]1[C@H](O[C@@H]2O[C@@H](CO)[C@H](O)[C@H]2O)[C@@H](O[C@@H]2O[C@@H](C)[C@H](O[C@@H]3OC[C@@H](O)[C@H](O)[C@H]3O)[C@@H](O)[C@H]2O)[C@H](OC(=O)[C@]23CCC(C)(C)C[C@H]2C2=CCC4[C@@]5(C)CC[C@H](O[C@@H]6O[C@H](C(=O)O)[C@@H](O)[C@H](O)[C@H]6O[C@@H]6O[C@H](CO)[C@H](O)[C@H](O)[C@H]6O)[C@@](C)(C=O)C5CC[C@@]4(C)[C@]2(C)CC3)O[C@@H]1C (some centres undefined)		inactive [at 9.29 µM]	
CC/C=C\[C@H](O)[C@H](O)C1=C(C)C(=O)[C@]2(O1)C(=O)N[C@@](OC)(C(=O)c1ccccc1)[C@@H]2O		inactive [at 17.3 µM]	
COc1ccc(CNC(=O)c2sc3nc(C)cc(C)c3c2N)cc1	-21.7% (inactive)		
CC1(C)CC2C(O)c3cocc3CC(C)(O)C2C1 (centres undefined)		inactive	
CC1C=CC2CCCCC2C1CCC1CC(O)CC(=O)O1 (centres undefined)	9.37% (inactive)		
COc1ccc([C@@H]2OC[C@H]3[C@@H]2CO[C@@H]3c2ccc(OC3OC(CO)C(O)C(O)C3O)c(OC)c2)cc1OC (some centres undefined)	-13.5% [at 17.3 µM] (inactive)		
COc1ccc(-c2ccc3c(N4CCOCC4)nc(N4CC(C)OC(C)C4)nc3n2)cc1CO (centres undefined)			0.651 µM (active)
CC(C)(C)Nc1nc2cc(Cl)c(Cl)cc2nc1S(C)(=O)=O			14.6 µM (active)
COC(=O)CC(C)(O)CC(=O)OCc1ccc(O[C@@H]2O[C@H](CO)[C@@H](O)[C@H](O)[C@H]2O)cc1 (some centres undefined)	6.73% [at 17.3 µM] (inactive)		
CC1OC(OC2C(C)OC(OC3C(O)C(CO)OC(O[C@H]4CC[C@@]5(C)C(CC[C@]6(C)C5CC=C5C7[C@@H](C)[C@H](C)CC[C@]7(C(=O)O)CC[C@]56C(=O)O)C4(C)C)C3O)C(O)C2O)C(O)C(O)C1O (some centres undefined)		inactive [at 9.29 µM]	
